# Laboratory results taken from PubChem BioAssay (EPA / NIEHS).
# Inconclusive results are not listed. Calls of active or inactive are those of the source. Rule for the calls: active = hit-call score of the fitted dose curve at least 0.9, where 1 is the maximum; inconclusive = response in the unintended direction; inactive = score below 0.9.
# What was measured:
# [1] = target: Estrogen receptor (Homo sapiens) (UniProt P03372); assay: OT_ER_ERaERa_1440: Odyssey Thera (OT) 24-hour HEK293T Protein-Complementation Assay for Estrogen Receptor-alpha/-alpha Homodimer (AID 2283349);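 note: hits raise fluorescence above DMSO for agonists and antagonists alike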
# Chain of Estrogen receptor (Homo sapiens) (P03372 whole entry, looked up, the tested form may be a part): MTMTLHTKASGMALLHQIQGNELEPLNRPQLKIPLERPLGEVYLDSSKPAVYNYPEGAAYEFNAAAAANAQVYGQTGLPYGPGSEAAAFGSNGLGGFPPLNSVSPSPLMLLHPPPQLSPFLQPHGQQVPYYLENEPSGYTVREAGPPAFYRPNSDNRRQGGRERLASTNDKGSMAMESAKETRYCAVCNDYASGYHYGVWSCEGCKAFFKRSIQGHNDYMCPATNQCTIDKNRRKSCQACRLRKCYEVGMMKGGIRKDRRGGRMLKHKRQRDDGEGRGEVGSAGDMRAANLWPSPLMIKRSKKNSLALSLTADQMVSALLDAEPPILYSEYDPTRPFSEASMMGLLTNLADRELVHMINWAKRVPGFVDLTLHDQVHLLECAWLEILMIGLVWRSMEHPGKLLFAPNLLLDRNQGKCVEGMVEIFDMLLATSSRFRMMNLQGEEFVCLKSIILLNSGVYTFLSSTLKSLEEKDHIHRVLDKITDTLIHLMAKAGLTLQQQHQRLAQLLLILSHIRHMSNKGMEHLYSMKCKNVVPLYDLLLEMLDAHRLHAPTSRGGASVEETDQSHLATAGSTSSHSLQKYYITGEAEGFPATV
# Summary of the method: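 Protein-fragment complementation between two human ERα ligand-binding domains (aa 310-547) in stably transfected HEK293T cells was monitored after 24 h treatment, using fluorescence intensity relative to vehicle controls.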
# [2] = target: Bile acid receptor (Homo sapiens) (UniProt Q96RI1); assay: NVS_NR_hFXR_Antagonist: NovaScreen (NVS) Nuclear Receptor Binding Assay for human Farnesoid X Receptor Antagonism (FXR) (AID 2283350)
# Chain of Bile acid receptor (Homo sapiens) (Q96RI1 whole entry, looked up): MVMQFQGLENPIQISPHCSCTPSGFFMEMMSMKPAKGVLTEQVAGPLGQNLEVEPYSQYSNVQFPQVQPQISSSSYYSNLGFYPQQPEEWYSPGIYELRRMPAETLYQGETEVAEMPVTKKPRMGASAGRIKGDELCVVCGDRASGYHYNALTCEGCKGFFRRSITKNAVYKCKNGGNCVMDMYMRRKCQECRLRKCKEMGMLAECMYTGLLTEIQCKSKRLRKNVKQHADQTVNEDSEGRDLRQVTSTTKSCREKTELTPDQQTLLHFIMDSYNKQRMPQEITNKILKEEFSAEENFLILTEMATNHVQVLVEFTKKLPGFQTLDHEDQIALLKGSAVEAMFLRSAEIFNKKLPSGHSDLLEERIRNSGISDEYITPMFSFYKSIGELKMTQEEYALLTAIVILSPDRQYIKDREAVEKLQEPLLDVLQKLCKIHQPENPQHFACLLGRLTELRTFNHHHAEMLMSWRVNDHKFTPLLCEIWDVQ
# Summary of the method: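 Cell-free TR-FRET ligand-binding read-out on human FXR (NR1H4) in antagonist mode, measured 1 h after dosing. Primary screen in duplicate at 25 uM, actives retested in concentration series; signal loss scored versus DMSO.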
# [3] = target: Estrogen receptor (Homo sapiens) (UniProt P03372); assay: OT_ER_ERaERa_0480: Odyssey Thera (OT) 8-hour HEK293T Protein-Complementation Assay for Estrogen Receptor-alpha/-alpha Homodimer (AID 2283351);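 note: rise in fluorescence from reassembled reporter fragments on ERα LBD homodimer in nucleus or whole cell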
# Summary of the method: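 Binding reporter in which dimerisation of ERα LBD (aa 310-547) fusions reconstitutes a fluorescent reporter in HEK293T cells. Compounds incubated 8 h; mean fluorescence intensity increase versus DMSO scored.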
# [4] = target: Androgen Receptor/SRC-1 Co-activator, AR (gene 367) (UniProt P10275); assay: OT_AR_ARSRC1_0960: Odyssey Thera (OT) 16-hour HEK293T Protein-Complementation Assay for Androgen Receptor/SRC-1 Co-activator (AID 2283353);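 note: actives raise the signal above DMSO so potency reflects increased AR and SRC-1 complex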
# Chain of Androgen Receptor/SRC-1 Co-activator, AR (gene 367) (P10275 whole entry, looked up, the tested form may be a part): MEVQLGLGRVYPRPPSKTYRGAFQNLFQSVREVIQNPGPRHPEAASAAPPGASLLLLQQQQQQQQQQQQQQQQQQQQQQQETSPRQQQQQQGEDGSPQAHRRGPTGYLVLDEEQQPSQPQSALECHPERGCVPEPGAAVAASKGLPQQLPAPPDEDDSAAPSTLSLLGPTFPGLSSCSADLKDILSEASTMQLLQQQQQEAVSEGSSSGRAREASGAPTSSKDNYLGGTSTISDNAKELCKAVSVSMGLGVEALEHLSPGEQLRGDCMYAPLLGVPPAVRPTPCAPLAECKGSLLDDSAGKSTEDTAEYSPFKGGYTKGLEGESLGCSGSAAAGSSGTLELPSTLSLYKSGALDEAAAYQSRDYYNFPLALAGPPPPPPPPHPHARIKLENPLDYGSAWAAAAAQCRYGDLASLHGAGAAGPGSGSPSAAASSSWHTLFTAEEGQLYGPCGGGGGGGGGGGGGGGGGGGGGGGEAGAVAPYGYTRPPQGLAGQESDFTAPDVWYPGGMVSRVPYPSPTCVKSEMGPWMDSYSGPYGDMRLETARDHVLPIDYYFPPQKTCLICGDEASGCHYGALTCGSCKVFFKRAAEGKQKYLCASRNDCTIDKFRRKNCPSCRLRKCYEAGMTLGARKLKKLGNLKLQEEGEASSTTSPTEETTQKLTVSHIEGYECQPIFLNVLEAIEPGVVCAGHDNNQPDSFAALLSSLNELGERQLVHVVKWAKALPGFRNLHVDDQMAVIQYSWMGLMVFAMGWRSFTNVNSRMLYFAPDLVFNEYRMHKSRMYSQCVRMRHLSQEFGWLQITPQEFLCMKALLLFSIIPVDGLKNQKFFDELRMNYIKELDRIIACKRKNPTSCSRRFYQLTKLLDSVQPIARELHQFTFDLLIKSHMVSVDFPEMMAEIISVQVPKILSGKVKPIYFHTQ
# Summary of the method: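 Interaction of AR with SRC-1 was followed by YFP fragment complementation in HEK293T cells after 16 h of dosing. Gain of nuclear-over-cytoplasmic 488 nm fluorescence against DMSO controls defined activity.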
# [5] = target: Androgen Receptor/SRC-1 Co-activator, AR (gene 367) (UniProt P10275); assay: OT_AR_ARSRC1_0480: Odyssey Thera (OT) 8-hour HEK293T Protein-Complementation Assay for Androgen Receptor/SRC-1 Co-activator (AID 2283354);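 note: hits raise the complementation signal above DMSO so AC50 marks enhancers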
# Summary of the method: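 Measures AR/SRC-1 binding by Venus YFP fragment complementation in HEK293T stable lines at 8 h post-dose. Imaging quantifies the 488nm nucleus/cytoplasm ratio in ≥400 cells; DMSO defines baseline.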
# [6] = target: Estrogen receptor (Homo sapiens) (UniProt P03372); assay: NVS_NR_hER: NovaScreen (NVS) Nuclear Receptor Binding Assay for human Estrogen Receptor (ER) (AID 2283348)
# Summary of the method: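 Scintillation signal from bound radioligand was measured 18 hours after chemical addition to cell-free MCF7 protein extracts, with DMSO as baseline. Activity was scored as signal loss; compounds ran first at 25 uM in duplicate.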
# [7] = target: Estrogen receptor (Homo sapiens) + Estrogen receptor beta (Homo sapiens) (UniProt P03372+Q92731); assay: OT_ER_ERaERb_0480: Odyssey Thera (OT) 8-hour HEK293T Protein-Complementation Assay for Estrogen Receptor-alpha/-beta Heterodimer (AID 2283352)
# Chain of Estrogen receptor (Homo sapiens) + Estrogen receptor beta (Homo sapiens) (P03372 whole entry, looked up, the tested form may be a part): as the sequence (P03372 whole entry, looked up, the tested form may be a part) above
# Chain of Estrogen receptor (Homo sapiens) + Estrogen receptor beta (Homo sapiens) (Q92731 whole entry, looked up, the tested form may be a part): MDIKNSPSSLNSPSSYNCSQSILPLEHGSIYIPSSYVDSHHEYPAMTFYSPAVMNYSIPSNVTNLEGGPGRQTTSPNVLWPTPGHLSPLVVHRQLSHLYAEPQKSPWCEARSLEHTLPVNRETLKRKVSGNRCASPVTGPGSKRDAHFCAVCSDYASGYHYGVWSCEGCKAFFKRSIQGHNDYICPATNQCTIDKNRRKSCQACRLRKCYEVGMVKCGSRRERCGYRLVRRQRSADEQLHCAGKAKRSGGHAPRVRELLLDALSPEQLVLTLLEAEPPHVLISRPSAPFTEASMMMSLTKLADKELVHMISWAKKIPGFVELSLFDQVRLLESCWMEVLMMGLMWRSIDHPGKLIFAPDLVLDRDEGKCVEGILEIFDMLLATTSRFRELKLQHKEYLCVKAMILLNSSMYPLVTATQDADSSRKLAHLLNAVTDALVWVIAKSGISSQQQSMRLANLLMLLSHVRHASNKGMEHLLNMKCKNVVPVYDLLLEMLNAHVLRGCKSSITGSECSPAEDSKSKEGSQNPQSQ
# Summary of the method: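 Human HEK293T cells were treated for 8 hours and receptor heterodimerisation was detected through reconstitution of a fluorescent reporter split between ER-alpha and ER-beta ligand-binding domains. Activity was analysed as gain of signal against DMSO.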
# [8] = target: Estrogen receptor beta (Homo sapiens) (UniProt Q92731); assay: OT_ER_ERbERb_0480: Odyssey Thera (OT) 8-hour HEK293T Protein-Complementation Assay for Estrogen Receptor-beta/-beta Homodimer (AID 2283357);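 note: active means signal gain over DMSO baseline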
# Chain of Estrogen receptor beta (Homo sapiens) (Q92731 whole entry, looked up, the tested form may be a part): as above
# Summary of the method: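 Cells (HEK293T, stable ER-beta LBD PCA pair) are treated 8 hours, fixed and Draq5-stained; signal is fluorescence intensity increase relative to vehicle, fitted in the gain direction.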
smiles,measurement,setting,value
O=C(O)c1ccccc1C(=O)OCc1ccccc1,outcome,[1],inactive
same,outcome,[2],inactive
same,outcome,[3],inactive
same,outcome,[4],inactive
same,outcome,[5],inactive
CCOC(=O)O[C@H](C)OC(=O)c1ccc2c(c1)cc(C(=O)NC1CCN(C(C)C)CC1)n2Cc1cc(-c2ccc(Cl)s2)on1,outcome,[6],inactive
same,outcome,[1],inactive
same,outcome,[3],inactive
CCN(CC)C(=O)c1cc(S(=O)(=O)Cc2ccccc2)c(N2CCC(c3ccccc3)CC2)cc1N(CC)CCN(C)C,outcome,[1],inactive
same,AC50,[2],10.1 µM (active)
same,outcome,[3],inactive
CCO[Si](CCCNC(N)=O)(OCC)OCC,outcome,[1],inactive
same,outcome,[2],inactive
same,outcome,[3],inactive
same,outcome,[7],inactive
NC(=O)c1nc(-c2cccc(-c3cc(F)ccc3OCC(F)(F)C(F)(F)F)c2)n[nH]1,outcome,[6],inactive
same,outcome,[1],inactive
same,outcome,[3],inactive
same,AC50,[4],50 µM (active)
same,AC50,[5],50 µM (active)
CCN(Cc1cccc(S(=O)(=O)O)c1)c1ccc(C(=C2C=CC(=[N+](CC)Cc3cccc(S(=O)(=O)O)c3)C=C2)c2ccccc2S(=O)(=O)[O-])cc1,outcome,[1],inactive
same,outcome,[2],inactive
same,outcome,[7],inactive
CCCOC(=O)c1cc(O)c(O)c(O)c1,outcome,[6],inactive
same,outcome,[1],inactive
same,AC50,[3],50 µM (active)
same,AC50,[7],39.8 µM (active)
NCc1cccc(C2CCN(C(=O)c3ccc(C#Cc4ccccc4F)o3)CC2)c1,outcome,[6],inactive
same,outcome,[1],inactive
same,outcome,[3],inactive
same,AC50,[4],14.6 µM (active)
same,AC50,[5],13.3 µM (active)
CN(C[C@@H](CC[N+]12CCC(C3CCCCC3)(CC1)CC2)c1ccc(Cl)c(Cl)c1)C(=O)c1cc(C(F)(F)F)cc(C(F)(F)F)c1,AC50,[6],33 µM (active)
same,outcome,[1],inactive
same,outcome,[3],inactive
same,AC50,[4],21.3 µM (active)
same,AC50,[5],20.9 µM (active)
Clc1cc(Cl)c2c(c1)N=C1CCCCCN1C2,outcome,[1],inactive
same,outcome,[3],inactive
CC[C@H](NC(=O)c1cc(F)ccc1NS(=O)(=O)c1cccc2cccnc12)c1ccccc1,outcome,[6],inactive
same,outcome,[1],inactive
same,outcome,[3],inactive
same,outcome,[7],inactive
same,outcome,[8],inactive
CC[C@@H]1C[C@H](N(Cc2cc(C(F)(F)F)cc(C(F)(F)F)c2)C(C)=O)c2cc(C(F)(F)F)ccc2N1C(=O)OC(C)C,outcome,[1],inactive
CC(=O)N1CCN(c2ccc(OC[C@H]3CO[C@](Cn4ccnc4)(c4ccc(Cl)cc4Cl)O3)cc2)CC1,outcome,[1],inactive
same,AC50,[2],20.2 µM (active)
same,outcome,[3],inactive
same,outcome,[7],inactive
O=C(Nc1ccc(Cl)cc1)Nc1ccc(Cl)c(Cl)c1,outcome,[6],inactive
same,outcome,[1],inactive
same,outcome,[2],inactive
same,outcome,[3],inactive
same,outcome,[7],inactive
same,AC50,[4],4.86 µM (active)
same,outcome,[5],inactive
